Source: PubChem BioAssay (Tox21)
Records with an inconclusive call do not appear. Activity calls are given as the source filed them. Unless noted, calls follow the shape of the dose curve; as a rule, active = well fitted curve in the direction sought with a large enough effect in the repeat runs; inconclusive = weak or mixed curves; inactive = no such curve, though single readings can be large; an effect the other way counts as inactive or inconclusive.

What was measured:
[1] = qHTS assay for small molecules that induce genotoxicity in human embryonic kidney cells expressing luciferase-tagged ATAD5 (AID 651632); also: nearly all actives have a fitted effect of over 15% in size
Procedure, shortened: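 Increased luciferase signal from ATAD5-tagged reporter cells indicates DNA-damage-driven ATAD5 induction. HEK293T cells are treated for 16 hr at 37C before detection with Amplite.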

[2] = qHTS assay for small molecule agonists of the p53 signaling pathway - cell viability (AID 651633; calls by dose curve;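 also: p53RE-bla HCT reporter cells with a stable beta-lactamase p53 reporter; series mostly up to about 83 µM; nearly all actives have a fitted effect of over 30% in size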)
Procedure, shortened: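 p53RE-bla cells were treated with compound for 16 hours at 37 C. Cytotoxicity was then measured as CellTiter-Glo luminescence after 30 min at room temperature.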

[3] = qHTS assay for small molecules that induce genotoxicity in human embryonic kidney cells expressing luciferase-tagged ATAD5 - cell viability (AID 651634; calls by dose curve; also: nearly all actives have a fitted effect of over 25% in size)
Procedure, shortened: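 Cytotoxicity counterscreen in HEK293T cells bearing an ATAD5-luciferase reporter: live-cell protease activity measured by CellTiter-Fluor fluorescence after 15.5 hr compound exposure.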

[4] = qHTS assay for small molecule disruptors of the mitochondrial membrane potential - cell viability (AID 720634; calls by dose curve;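 also: human HepG2 liver cancer cells; series mostly up to about 83 µM; nearly all actives have a fitted effect of over 20% in size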)
Procedure, shortened: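 After overnight attachment at 37 C, HepG2 cells received compound or DMSO vehicle for 1 hr. Viability is then taken from ATP-driven luminescence following a 30 min room-temperature CellTiter-Glo step.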

[5] = qHTS assay for small molecule disruptors of the mitochondrial membrane potential (AID 720635)
Procedure, shortened: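 HepG2 cells exposed to compound 1 hr at 37C, then Mito-MPS dye 30 min. Ratio read of aggregate (540/590 nm) versus monomer (490/535 nm) fluorescence.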

[6] = qHTS assay to test for compound auto fluorescence at 590 nm (red) in HepG2 cells (AID 720674)
Procedure, shortened: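 Fluorescence at 590 nm emission following 540 nm excitation was recorded from HepG2 wells one hour after compound transfer, with DMSO-only wells as vehicle and Rose Bengal sodium equivalency as the scale.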

[7] = qHTS assay to test for compound auto fluorescence at 535 nm (green) in HepG2 cells (AID 720675)
[8] = qHTS assay to test for compound auto fluorescence at 460 nm (blue) in HEK293 cells (AID 720678)
Procedure, shortened: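 Triamterene serves as the blue fluorophore standard. Compound signal at 405/460 nm is read in HEK293 wells (2,000 cells, 10% dialyzed FBS) after overnight treatment at 37C.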

[9] = qHTS assay to test for compound auto fluorescence at 535 nm (green) in HEK293 cells (AID 720680)
[10] = qHTS assay to test for compound auto fluorescence at 460 nm (blue) in HEK293 cell free culture (AID 720681)
Procedure, shortened: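 Compounds were added to cell-free DMEM with 10% FBS and fluorescence read directly. The blue channel used 405 nm excitation and 460 nm emission, with triamterene as the reference fluorophore.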

[11] = qHTS assay to test for compound auto fluorescence at 535 nm (green) in HEK293 cell free culture (AID 720682)
Procedure, shortened: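 Green-channel intensity (Ex/Em 485/535 nm) was recorded from compound-treated wells containing only DMEM with 10% FBS. Fluorescein provided the equivalency standard.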

[12] = qHTS assay to test for compound auto fluorescence at 590 nm (red) in HEK293 cell free culture (AID 720683)
Procedure, shortened: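 Cell-free wells of DMEM with 10% FBS received compound, and intrinsic fluorescence was read at excitation/emission 540/590 nm. Values expressed as equivalence to Rose Bengal sodium.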

[13] = qHTS assay to test for compound auto fluorescence at 590 nm (red) in HepG2 cell free culture (AID 720684)
Procedure, shortened: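 Compound was pinned into wells holding MEM with 10% FBS and no cells, and red fluorescence was read at Ex/Em 540/590 nm. Signal is expressed as auto fluorescence equivalency relative to Rose Bengal sodium.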

[14] = qHTS assay to test for compound auto fluorescence at 460 nm (blue) in HepG2 cell free culture (AID 720685)
Procedure, shortened: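 Compound (23 nL) or DMSO pinned into cell-free MEM with 10% FBS; blue fluorescence read at 405/460 nm excitation/emission, expressed as auto-fluorescence equivalency to triamterene.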

[15] = qHTS assay to test for compound auto fluorescence at 535 nm (green) in HepG2 cell free culture (AID 720686)
[16] = qHTS assay to test for compound auto fluorescence at 460 nm (blue) in HepG2 cells (AID 720687)
Procedure, shortened: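 HepG2 cells in MEM with 10% FBS, attached overnight at 37 C, were exposed to compound or DMSO for 1 hr at 37 C, 5% CO2. Blue fluorescence was read at 405/460 nm, with triamterene as reference fluorophore.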

[17] = molecular target: Glucocorticoid receptor (Homo sapiens) (UniProt P04150); test: qHTS assay to identify small molecule agonists of the glucocorticoid receptor (GR) signaling pathway (AID 720691; active = well fitted activation curve with a large enough effect in the signal ratio in the repeat runs, not every such curve was filed as active; the % refers to the signal ratio)
Glucocorticoid receptor (Homo sapiens), sequence (P04150 whole entry, looked up): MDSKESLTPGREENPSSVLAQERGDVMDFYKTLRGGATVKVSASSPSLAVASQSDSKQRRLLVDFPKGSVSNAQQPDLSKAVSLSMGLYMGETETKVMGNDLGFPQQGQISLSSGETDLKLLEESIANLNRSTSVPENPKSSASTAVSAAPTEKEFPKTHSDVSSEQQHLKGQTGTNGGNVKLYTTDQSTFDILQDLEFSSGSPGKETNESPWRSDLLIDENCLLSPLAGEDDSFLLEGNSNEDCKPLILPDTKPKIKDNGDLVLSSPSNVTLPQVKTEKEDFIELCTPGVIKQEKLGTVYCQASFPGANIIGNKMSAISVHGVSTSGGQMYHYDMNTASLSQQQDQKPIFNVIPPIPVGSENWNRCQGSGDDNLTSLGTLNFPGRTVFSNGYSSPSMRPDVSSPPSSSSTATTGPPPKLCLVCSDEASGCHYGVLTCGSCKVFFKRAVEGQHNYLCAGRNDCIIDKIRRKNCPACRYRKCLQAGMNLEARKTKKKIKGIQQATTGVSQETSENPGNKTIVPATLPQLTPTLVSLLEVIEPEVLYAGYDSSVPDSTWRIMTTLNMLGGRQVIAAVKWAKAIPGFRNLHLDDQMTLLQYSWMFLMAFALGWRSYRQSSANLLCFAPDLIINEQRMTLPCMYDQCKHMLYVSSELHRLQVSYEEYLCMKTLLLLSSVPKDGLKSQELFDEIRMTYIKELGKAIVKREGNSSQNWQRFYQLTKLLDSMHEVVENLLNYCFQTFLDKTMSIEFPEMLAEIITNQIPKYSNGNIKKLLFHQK
Procedure, shortened: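 Agonist mode in a HeLa line carrying a GRE-controlled beta-lactamase reporter. Compounds act for 18 h at 37 C before a 2 h room-temperature FRET substrate step and fluorescence reading.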

[18] = qHTS assay to test for compound auto fluorescence at 590 nm (red) in HEK293 cells (AID 720679)
Procedure, shortened: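 We plated HEK293 cells in 10% dialyzed FBS medium, let them adhere for 4-5 hr, then added 23 nL compound. Overnight at 37C and 5% CO2 preceded fluorescence measurement at 540/590nm.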

[19] = molecular target: Glucocorticoid receptor (Homo sapiens) (UniProt P04150); test: qHTS assay to identify small molecule antagonists of the glucocorticoid receptor (GR) signaling pathway (AID 720692; active = well fitted inhibition curve with a large enough effect in the signal ratio in the repeat runs, not every such curve was filed as active; the % refers to the signal ratio)
Procedure, shortened: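 Cells plated, rested 4 h at 37 C/5% CO2; compounds in DMSO pin-transferred; dexamethasone added to 5 nM final; 18 h at 37 C; B/G FRET substrate added, 2 h room temperature; fluorescence measured.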

Measured: Potency

CN(C)CCN(C)CCO
not listed: [18] | [19]
inactive: all other assays above

CCC/C=C(\C=O)CC
not listed: [19]
inactive: all other assays above

CCCCCC(C)O (stereo unspecified)
not listed: [6]
inactive: all other assays above

CC(=O)OC(C)=O
not listed: [5] | [19]
inactive: all other assays above

C/C=C(\C)C(=O)OCCc1ccccc1
not listed: [5] | [19]
inactive: all other assays above

O=C=NCC1CCCC(CN=C=O)C1 (stereo unspecified)
not listed: [5] | [6] | [17] | [19]
inactive: all other assays above

CCNC(=O)NCc1cccc(Cl)c1
not listed: [17] | [18] | [19]
inactive: all other assays above

N[C@@H](Cc1ccc(O)cc1)C(=O)O
not listed: [6] | [10]
inactive: all other assays above

COc1nc(N)nc2nc[nH]c12
not listed: [5] | [10]
inactive: all other assays above

CC1=C(C(=O)O)N2C(=O)[C@@H](NC(=O)[C@H](N)C3=CCC=CC3)[C@H]2SC1
not listed: [10] | [19]
inactive: all other assays above

O=C(CCCCC(=O)Nc1c(I)cc(I)c(C(=O)O)c1I)Nc1c(I)cc(I)c(C(=O)O)c1I
not listed: [10]
inactive: all other assays above

CN(C)C(C)(C)CO
not listed: [6]
inactive: all other assays above

Cc1ccc(N)cc1S(=O)(=O)O
not listed: [5] | [10]
inactive: all other assays above

CC(C)Cn1cnc2c1c(=O)n(C)c(=O)n2C
not listed: [18] | [19]
inactive: all other assays above

Fc1ccccc1
not listed: [5] | [19]
inactive: all other assays above
